From PubChem BioAssay (NCI)
This is part of a sample that, as a whole, favours compounds with a hit. Of some 83,000 tested, about 20% had one in any assay.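 Activity criterion: percent growth below 10, measured after cells in 96-well plates were exposed to a single compound concentration for 48 hours.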 Active and inactive are the calls of the source.

Columns and labels:
Experiment in all cases: NCI-60 one-dose screen, 48 h (100 = growth as untreated, 0 = no growth, -100 = all killed)
[1] = system: K-562 leukemia; details: 10 µM unless noted
[2] = system: MALME-3M melanoma; details: 10 µM unless noted
[3] = system: MDA-MB-231 breast; details: 10 µM unless noted
[4] = system: RXF 393 renal; details: 10 µM unless noted
[5] = system: SF-268 CNS; details: 10 µM unless noted
[6] = system: SF-295 CNS; details: 10 µM unless noted
[7] = system: SF-539 CNS; details: 10 µM unless noted
[8] = system: UACC-257 melanoma; details: 10 µM unless noted
[9] = system: HCT-15 colon; details: 10 µM unless noted
[10] = system: HT29 colon; details: 10 µM unless noted
[11] = system: SNB-75 CNS; details: 10 µM unless noted
[12] = system: SNB-19 CNS; details: 10 µM unless noted
[13] = system: U251 CNS; details: 10 µM unless noted
[14] = system: PC-3 prostate; details: 10 µM unless noted
[15] = system: SK-MEL-5 melanoma; details: 10 µM unless noted
[16] = system: UACC-62 melanoma; details: 10 µM unless noted
[17] = system: LOX IMVI melanoma; details: 10 µM unless noted
[18] = system: SK-MEL-28 melanoma; details: 10 µM
[19] = system: SK-MEL-2 melanoma; details: 10 µM unless noted
[20] = system: M14 melanoma; details: 10 µM unless noted

Measured: growth

CCN(CC)CCNC(=O)C(Cl)=C1C(Cl)=C(Cl)C(Cl)=C1Cl
inactive: [1] 24.2% | [2] 58% | [3] 50.1% | [4] 66.9% | [5] 52% | [6] 71.7% | [7] 60.1% | [8] 44.3% | [9] 50.5% | [10] 41.3% | [11] 48.4% | [12] 85.5% | [13] 40.8% | [14] 56.2% | [15] 47% | [16] 55.1% | [17] 22.6% | [18] 72.7% | [19] 47.6%

CC(=Nc1ccccc1)C1=C(O)C(Cc2ccc(F)cc2)NC1=O (stereo not given)
active: [6] 8.24% | [10] 2.78%
inactive: [1] 12.3% | [2] 24.2% | [3] 69.7% | [4] 15.2% | [5] 54.9% | [7] 18.7% | [8] 38.8% | [9] 23.3% | [11] 17.9% | [12] 42.4% | [13] 28.2% | [14] 18.3% | [15] 25.1% | [16] 23.5% | [17] 36.2% | [18] 45.3% | [19] 17.6%

COc1ccc(C(O)(CCC(C)C)C(CN2CCOCC2)c2ccc(Cl)cc2)cc1 (stereo not given)
inactive: [1] 15.3% | [2] 39.2% | [3] 68.5% | [4] 88.3% | [5] 80.2% | [7] 64.7% | [8] 69.4% | [20] 37.1% | [9] 35.6% | [11] 74.4% | [12] 83.6% | [13] 66.1% | [14] 53.8% | [15] 65.5% | [16] 60.9% | [17] 52.2% | [18] 54.1%
active: [10] 9% | [19] 2.58%

CCN1CCN(C(=S)SCC(=O)Nc2nc3ccc(C)cc3s2)CC1
active: [17] 3.49%
inactive: [1] 104% | [2] 105% | [3] 104% | [4] 108% | [5] 107% | [6] 106% | [7] 117% | [8] 116% | [9] 103% | [10] 102% | [11] 89% | [12] 102% | [13] 110% | [14] 88.8% | [15] 97.5% | [18] 108% | [19] 105%

O=C(CSc1ncccc1C(=O)O)Nc1ccc(Oc2ccccc2)cc1
inactive: [1] 94.4% | [2] 99.3% | [3] 124% | [4] 107% | [5] 105% | [7] 106% | [8] 100% | [20] 98.7% | [9] 104% | [10] 115% | [11] 88.3% | [12] 106% | [14] 99.8% | [17] 92.1% | [18] 105% | [19] 106%

CC(C)(C)c1ccc(C2CC(=O)C3=C(C2)Nc2ccccc2N(C(=O)c2ccccc2Cl)C3c2ccc(F)cc2)cc1 (stereo not given)
inactive: [1] 10.1% | [3] 15.7% | [5] 10.3% | [9] 19.3% | [11] 66.4% | [18] 38.6%
active: [2] -85% | [4] -3.26% | [7] 8.74% | [8] -34.1% | [20] 5.11% | [10] -9.44% | [12] 9.35% | [13] 3.98% | [14] 8.88% | [15] -97.5% | [16] -53.8% | [17] -11.8% | [19] -11.5%

O=C1c2cc(Cl)ccc2Oc2cc([N+](=O)[O-])ccc2N1c1ccc(F)cc1F
inactive: [1] 78.8% | [2] 103% | [3] 83% | [4] 89.6% | [5] 72.9% | [6] 94.6% | [7] 96.7% | [8] 91% | [9] 86.9% | [11] 69.8% | [12] 91.9% | [13] 86.6% | [14] 89.4% | [15] 68.7% | [16] 81.2% | [17] 95.4% | [18] 114% | [19] 80.3%

CN1CCN(c2nc(Nc3ccc(O)cc3)nc3ccccc23)CC1
inactive: [1] 42% | [2] 61.8% | [3] 66.2% | [4] 77.3% | [5] 52.5% | [7] 47.2% | [8] 59.2% | [20] 50.3% | [9] 32.5% | [10] 43.4% | [11] 75.2% | [12] 55.9% | [13] 33.9% | [14] 60% | [15] 46.1% | [17] 20.1% | [18] 66.2% | [19] 76.8%

Cc1ccc2sc3c(NCCCNCCO)nc4ccccc4c3c(=O)c2c1
active: [1] -48.5% | [10] -65% | [13] -39.5% | [16] -25.3% | [17] -27.3%
inactive: [2] 85% | [3] 23.8% | [4] 44.5% | [5] 47.7% | [6] 84.2% | [7] 78.6% | [8] 72.7% | [11] 33.3% | [12] 68.5% | [14] 39.3% | [15] 85.6% | [18] 79.8% | [19] 90.8%

Nc1nc(Nc2cccc(F)c2)nc2ccccc12
inactive: [2] 57.2% | [3] 43.7% | [4] 42% | [5] 77.3% | [7] 54.3% | [8] 12% | [20] 22.9% | [9] 33.4% | [11] 56.1% | [12] 57.5% | [13] 38% | [14] 44.3% | [15] 16% | [16] 41.3% | [17] 17.2% | [18] 44.4% | [19] 50.6%
active: [1] 6.62% | [10] 6.89%

CCN(CC)c1cc(C)c2cc(NC(=O)c3cccc(OC)c3)ccc2n1
inactive: [1] 13.4% | [2] 82.5% | [3] 55.5% | [4] 51.3% | [5] 63.2% | [7] 77.3% | [8] 105% | [20] 77.3% | [9] 61.4% | [10] 67.8% | [11] 81.6% | [12] 84.3% | [13] 55% | [14] 39.5% | [15] 57.3% | [16] 81% | [18] 85.2% | [19] 98.6%

CCCCc1ccc(NS(=O)(=O)c2cc3c4c(c2)CCN4C(=O)CC3)cc1
inactive: [2] 17.8% | [3] 35.7% | [4] 32.5% | [8] 16.3% | [9] 32.6% | [10] 29.9% | [11] 33.9% | [12] 26.8% | [13] 11% | [14] 38.3% | [18] 40.5% | [19] 40.8%
active: [1] 7.56% | [5] 5.78% | [7] 7.3% | [20] -12.8% | [15] 0.989% | [16] -28.9%

COc1ccc(OC)c(N(CCN2C(=O)c3ccccc3C2=O)C(=O)CCl)c1
active: [2] -36.4% | [17] -11.8%
inactive: [1] 102% | [3] 69.7% | [4] 58.7% | [5] 35.3% | [7] 23.1% | [8] 83% | [20] 84.2% | [9] 80.3% | [10] 12.5% | [11] 87.4% | [12] 114% | [13] 60.9% | [14] 31.9% | [15] 94% | [16] 70.5% | [18] 100% | [19] 72.3%

Cc1ccc(OCCCCCCNCCO)c(C)c1
inactive: [3] 18% | [9] 22.8% | [10] 22.4% | [11] 31.1% | [12] 14.5% | [14] 16% | [18] 15.5%
active: [1] 6.98% | [2] -0.226% | [4] -2.46% | [5] 4.83% | [7] -14.7% | [8] -8.91% | [20] -0.43% | [13] 3.86% | [15] -58.3% | [16] -42% | [17] -1.77% | [19] 2.48%

Cc1ccccc1CNC(=O)C1CN(c2ccc(Cl)cc2)N(c2ccc(Cl)cc2)C1=O (stereo not given)
inactive: [1] 51.6% | [2] 91.1% | [3] 84.6% | [4] 91.6% | [5] 83.7% | [6] 90.1% | [7] 98.7% | [8] 78.6% | [9] 78.8% | [10] 77% | [11] 88% | [13] 89.7% | [14] 72.8% | [15] 86.2% | [16] 60.8% | [17] 92.9% | [18] 91% | [19] 91.8%

CCCC(c1nnnn1C1CCCCC1)N1CCN(C(=O)c2ccco2)CC1 (stereo not given)
active: [1] 9.87%
inactive: [2] 53.2% | [3] 63.9% | [4] 65.1% | [5] 60.8% | [7] 65.7% | [8] 82.5% | [20] 30.5% | [9] 45.5% | [11] 76.7% | [12] 84.5% | [13] 50.2% | [14] 54.2% | [15] 47.1% | [16] 55.7% | [19] 65.1%

CCOc1ccccc1CN1CCc2nc3cc(C(C)(C)C)[nH]n3c(=O)c2C1
inactive: [1] 87.2% | [2] 107% | [3] 92.3% | [4] 93.5% | [5] 105% | [7] 93.7% | [8] 108% | [20] 91.6% | [9] 97.4% | [10] 94.8% | [11] 105% | [12] 94.8% | [13] 104% | [14] 109% | [15] 101% | [16] 102% | [17] 96.7% | [18] 112% | [19] 98.3%
